Assay results taken from the supplement of paper PMC11732987, “Enantioselective OTUD7B fragment discovery through chemoproteomics screening and high-throughput optimisation” (Communications Chemistry, 2025).

What was measured:
Experiment in all cases: log2 ratio of Biotin-Ahx-Ub-VS probe labelling (fragment/DMSO); higher = less target engagement (more negative = stronger competition), active = hit call of the paper (q ≤ 0.05, log2 ratio ≤ -1)
Conditions in all cases: compound concentration: 200 uM; treatment time: 3 h
[1] = molecular target: T1, USP42 (UniProt Q9H9J4)
T1 sequence (whole entry): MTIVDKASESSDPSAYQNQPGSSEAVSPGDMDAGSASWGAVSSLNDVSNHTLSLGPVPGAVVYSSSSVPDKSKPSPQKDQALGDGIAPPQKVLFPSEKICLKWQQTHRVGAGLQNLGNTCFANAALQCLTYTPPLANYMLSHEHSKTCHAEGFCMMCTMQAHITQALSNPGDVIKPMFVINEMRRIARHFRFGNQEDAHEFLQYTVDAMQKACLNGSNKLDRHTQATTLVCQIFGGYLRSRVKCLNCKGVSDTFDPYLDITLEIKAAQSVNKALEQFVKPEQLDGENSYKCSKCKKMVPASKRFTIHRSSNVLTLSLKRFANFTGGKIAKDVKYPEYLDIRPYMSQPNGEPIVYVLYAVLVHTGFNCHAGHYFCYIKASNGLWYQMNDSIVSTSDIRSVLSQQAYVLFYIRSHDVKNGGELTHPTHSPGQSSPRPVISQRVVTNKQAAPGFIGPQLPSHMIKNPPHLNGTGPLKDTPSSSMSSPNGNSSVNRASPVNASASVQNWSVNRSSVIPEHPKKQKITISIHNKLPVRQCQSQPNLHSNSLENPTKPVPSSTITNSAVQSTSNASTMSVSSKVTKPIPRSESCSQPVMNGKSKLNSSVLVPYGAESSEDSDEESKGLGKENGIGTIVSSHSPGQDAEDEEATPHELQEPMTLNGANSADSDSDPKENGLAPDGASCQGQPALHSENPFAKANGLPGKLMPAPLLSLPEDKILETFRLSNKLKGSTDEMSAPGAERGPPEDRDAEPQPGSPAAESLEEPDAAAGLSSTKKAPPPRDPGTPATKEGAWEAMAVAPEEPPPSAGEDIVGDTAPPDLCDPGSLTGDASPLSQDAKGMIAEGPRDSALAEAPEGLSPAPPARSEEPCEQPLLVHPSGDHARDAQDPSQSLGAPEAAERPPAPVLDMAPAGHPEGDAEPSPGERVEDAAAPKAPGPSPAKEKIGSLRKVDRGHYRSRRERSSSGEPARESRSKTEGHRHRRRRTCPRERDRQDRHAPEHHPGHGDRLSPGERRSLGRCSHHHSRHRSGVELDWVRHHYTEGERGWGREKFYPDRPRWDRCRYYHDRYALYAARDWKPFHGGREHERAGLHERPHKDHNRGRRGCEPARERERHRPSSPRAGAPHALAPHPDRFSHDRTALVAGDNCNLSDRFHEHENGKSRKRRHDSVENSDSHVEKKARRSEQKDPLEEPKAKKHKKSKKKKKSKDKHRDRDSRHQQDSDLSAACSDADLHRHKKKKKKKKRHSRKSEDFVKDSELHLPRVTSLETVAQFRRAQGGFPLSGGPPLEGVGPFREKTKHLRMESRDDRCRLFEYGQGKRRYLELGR
Procedure, shortened: (§1)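 Labelled DUBs were enriched with NeutrAvidin, digested with LysC and trypsin, and run by diaPASEF LC-MS/MS. The labelling used Biotin-Ahx-Ub-VS at 0.5 µM final for 1 h on HEK293T lysate (495 µg per sample) previously treated in triplicate with fragment at 200 µM or vehicle for 3 h. Values are average log2 fragment/vehicle ratios by unpaired t-test on global-median-normalised Spectronaut quantities of proteins with ≥2 unique peptides.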

[2] = molecular target: USP46 (UniProt P62068)
Sequence of USP46 (P62068 whole entry): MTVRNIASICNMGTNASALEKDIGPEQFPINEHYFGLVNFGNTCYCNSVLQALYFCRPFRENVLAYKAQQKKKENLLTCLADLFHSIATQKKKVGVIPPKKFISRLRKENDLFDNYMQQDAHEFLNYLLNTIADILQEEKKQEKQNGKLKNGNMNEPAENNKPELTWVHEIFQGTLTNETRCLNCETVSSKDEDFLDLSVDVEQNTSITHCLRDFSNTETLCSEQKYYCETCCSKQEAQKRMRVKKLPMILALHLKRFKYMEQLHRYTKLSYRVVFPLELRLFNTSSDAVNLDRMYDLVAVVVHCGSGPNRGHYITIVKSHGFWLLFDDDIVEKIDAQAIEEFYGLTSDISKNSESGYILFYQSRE
Procedure, shortened: as §1

[3] = molecular target: T2, USP47 (UniProt Q96K76)
T2 sequence (whole entry): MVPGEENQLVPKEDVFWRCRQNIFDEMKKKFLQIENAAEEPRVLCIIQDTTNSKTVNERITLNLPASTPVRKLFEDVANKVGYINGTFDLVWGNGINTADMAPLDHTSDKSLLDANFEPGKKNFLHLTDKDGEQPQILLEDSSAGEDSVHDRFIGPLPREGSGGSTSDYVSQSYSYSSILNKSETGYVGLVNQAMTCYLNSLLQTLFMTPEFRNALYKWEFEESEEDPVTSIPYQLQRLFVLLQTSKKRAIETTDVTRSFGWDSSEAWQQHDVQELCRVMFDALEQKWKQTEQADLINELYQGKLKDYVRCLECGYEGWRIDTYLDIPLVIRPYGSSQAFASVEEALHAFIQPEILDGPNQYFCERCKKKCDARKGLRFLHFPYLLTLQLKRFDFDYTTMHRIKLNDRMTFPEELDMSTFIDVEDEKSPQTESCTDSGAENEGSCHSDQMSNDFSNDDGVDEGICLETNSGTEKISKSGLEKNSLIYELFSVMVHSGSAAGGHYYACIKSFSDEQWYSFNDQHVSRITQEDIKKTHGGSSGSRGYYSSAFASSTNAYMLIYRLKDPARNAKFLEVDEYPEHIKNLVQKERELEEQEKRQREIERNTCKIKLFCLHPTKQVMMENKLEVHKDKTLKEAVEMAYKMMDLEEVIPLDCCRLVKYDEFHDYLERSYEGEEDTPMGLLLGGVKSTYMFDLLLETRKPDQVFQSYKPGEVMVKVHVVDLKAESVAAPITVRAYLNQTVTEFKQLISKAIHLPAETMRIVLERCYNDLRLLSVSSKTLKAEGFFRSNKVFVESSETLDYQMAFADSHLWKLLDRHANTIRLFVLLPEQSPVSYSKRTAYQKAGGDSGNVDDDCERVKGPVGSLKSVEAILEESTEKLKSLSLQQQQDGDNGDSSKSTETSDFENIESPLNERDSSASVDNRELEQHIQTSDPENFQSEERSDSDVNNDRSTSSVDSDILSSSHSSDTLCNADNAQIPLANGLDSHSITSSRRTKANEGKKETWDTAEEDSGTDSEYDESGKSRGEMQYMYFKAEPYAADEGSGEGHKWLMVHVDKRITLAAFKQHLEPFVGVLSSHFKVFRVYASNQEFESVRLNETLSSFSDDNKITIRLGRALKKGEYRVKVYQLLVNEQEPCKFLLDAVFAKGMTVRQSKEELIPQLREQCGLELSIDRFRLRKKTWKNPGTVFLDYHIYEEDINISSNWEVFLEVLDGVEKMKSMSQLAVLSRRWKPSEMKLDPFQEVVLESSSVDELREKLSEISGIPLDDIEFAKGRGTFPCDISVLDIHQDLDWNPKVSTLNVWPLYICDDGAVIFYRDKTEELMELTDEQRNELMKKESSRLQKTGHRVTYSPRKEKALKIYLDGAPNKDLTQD
Procedure, shortened: as §1

[4] = molecular target: T3, USP48 (UniProt Q86UV5)
T3 sequence (whole entry): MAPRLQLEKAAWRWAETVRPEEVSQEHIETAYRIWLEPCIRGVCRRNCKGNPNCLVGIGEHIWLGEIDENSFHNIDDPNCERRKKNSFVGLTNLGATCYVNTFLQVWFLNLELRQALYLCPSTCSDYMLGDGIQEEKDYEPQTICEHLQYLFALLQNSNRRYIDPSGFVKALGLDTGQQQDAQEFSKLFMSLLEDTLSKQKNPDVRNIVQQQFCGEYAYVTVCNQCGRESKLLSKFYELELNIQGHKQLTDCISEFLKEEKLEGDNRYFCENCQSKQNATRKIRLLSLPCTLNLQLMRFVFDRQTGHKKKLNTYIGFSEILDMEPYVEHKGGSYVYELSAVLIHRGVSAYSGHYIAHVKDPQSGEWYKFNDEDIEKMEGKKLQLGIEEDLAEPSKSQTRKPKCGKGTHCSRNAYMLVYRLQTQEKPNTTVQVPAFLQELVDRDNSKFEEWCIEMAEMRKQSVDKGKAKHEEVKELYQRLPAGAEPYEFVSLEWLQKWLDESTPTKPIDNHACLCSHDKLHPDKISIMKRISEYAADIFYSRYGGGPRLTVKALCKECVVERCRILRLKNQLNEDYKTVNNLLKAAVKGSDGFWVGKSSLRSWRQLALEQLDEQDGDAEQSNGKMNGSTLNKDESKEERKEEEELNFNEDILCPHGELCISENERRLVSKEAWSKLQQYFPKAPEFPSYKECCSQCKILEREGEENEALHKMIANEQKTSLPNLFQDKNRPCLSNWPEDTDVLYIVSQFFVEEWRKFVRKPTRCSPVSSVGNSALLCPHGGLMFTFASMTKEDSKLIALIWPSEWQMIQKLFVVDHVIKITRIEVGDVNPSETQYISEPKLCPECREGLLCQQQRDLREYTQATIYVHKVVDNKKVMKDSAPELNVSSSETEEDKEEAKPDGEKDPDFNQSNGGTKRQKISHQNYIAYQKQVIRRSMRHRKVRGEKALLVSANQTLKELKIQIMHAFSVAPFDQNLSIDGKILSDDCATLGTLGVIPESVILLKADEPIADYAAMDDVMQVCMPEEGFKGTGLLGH
Procedure, shortened: as §1

[5] = molecular target: T4, USP5 (UniProt P45974)
T4 sequence (whole entry): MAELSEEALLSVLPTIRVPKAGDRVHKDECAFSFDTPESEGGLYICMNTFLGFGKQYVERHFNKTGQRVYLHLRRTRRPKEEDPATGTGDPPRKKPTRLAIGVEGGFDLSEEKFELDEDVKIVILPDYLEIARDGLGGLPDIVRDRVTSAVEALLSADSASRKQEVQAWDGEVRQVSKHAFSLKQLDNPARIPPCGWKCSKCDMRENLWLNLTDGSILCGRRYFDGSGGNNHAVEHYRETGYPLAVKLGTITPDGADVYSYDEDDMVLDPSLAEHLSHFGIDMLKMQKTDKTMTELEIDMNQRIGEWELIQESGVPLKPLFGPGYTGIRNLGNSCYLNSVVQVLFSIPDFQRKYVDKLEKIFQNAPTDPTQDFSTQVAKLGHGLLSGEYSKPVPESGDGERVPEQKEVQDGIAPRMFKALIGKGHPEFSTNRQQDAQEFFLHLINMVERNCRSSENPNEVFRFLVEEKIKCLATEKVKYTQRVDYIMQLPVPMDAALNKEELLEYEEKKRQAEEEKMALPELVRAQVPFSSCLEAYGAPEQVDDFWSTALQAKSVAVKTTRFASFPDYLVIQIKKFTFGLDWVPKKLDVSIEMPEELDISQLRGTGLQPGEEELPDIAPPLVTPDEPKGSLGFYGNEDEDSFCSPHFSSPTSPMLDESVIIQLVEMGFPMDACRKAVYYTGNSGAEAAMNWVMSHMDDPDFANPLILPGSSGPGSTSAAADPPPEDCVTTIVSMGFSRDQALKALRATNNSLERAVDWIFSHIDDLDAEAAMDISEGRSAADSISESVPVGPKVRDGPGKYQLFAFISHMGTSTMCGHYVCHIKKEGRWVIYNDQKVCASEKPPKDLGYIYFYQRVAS
Procedure, shortened: as §1

[6] = molecular target: USP54 (UniProt Q70EL1)
Procedure, shortened: as §1

[7] = molecular target: USP7 (UniProt Q93009)
Sequence of USP7 (Q93009 whole entry, looked up): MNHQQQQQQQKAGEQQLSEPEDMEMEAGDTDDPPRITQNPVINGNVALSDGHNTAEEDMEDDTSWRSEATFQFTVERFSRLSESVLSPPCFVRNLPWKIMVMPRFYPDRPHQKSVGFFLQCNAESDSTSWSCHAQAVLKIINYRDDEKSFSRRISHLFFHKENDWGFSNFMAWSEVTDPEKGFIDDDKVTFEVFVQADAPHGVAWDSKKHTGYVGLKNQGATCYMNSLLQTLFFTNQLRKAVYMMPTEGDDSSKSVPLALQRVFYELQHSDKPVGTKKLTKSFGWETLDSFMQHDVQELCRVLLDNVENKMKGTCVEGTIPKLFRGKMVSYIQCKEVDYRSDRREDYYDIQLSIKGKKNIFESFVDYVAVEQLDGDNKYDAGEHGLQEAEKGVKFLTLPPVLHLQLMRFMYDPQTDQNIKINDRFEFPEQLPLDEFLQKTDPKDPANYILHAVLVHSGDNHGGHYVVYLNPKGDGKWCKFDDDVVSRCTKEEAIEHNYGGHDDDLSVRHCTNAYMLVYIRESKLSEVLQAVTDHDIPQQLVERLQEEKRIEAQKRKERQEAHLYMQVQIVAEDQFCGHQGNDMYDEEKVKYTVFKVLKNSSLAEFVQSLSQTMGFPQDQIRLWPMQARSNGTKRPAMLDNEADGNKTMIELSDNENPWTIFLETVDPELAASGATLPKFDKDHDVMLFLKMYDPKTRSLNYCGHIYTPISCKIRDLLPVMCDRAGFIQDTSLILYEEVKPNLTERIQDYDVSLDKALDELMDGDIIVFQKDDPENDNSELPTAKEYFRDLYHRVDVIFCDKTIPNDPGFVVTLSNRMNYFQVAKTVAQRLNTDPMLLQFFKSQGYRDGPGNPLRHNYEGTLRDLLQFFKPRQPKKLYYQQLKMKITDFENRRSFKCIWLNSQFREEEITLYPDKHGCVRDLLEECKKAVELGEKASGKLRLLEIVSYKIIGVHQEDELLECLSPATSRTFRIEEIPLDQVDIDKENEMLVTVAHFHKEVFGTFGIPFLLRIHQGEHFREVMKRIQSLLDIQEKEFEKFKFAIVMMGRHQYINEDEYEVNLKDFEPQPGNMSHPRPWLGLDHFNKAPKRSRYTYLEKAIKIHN
Procedure, shortened: as §1

[8] = molecular target: T5, USP8 (UniProt P40818)
T5 sequence (whole entry): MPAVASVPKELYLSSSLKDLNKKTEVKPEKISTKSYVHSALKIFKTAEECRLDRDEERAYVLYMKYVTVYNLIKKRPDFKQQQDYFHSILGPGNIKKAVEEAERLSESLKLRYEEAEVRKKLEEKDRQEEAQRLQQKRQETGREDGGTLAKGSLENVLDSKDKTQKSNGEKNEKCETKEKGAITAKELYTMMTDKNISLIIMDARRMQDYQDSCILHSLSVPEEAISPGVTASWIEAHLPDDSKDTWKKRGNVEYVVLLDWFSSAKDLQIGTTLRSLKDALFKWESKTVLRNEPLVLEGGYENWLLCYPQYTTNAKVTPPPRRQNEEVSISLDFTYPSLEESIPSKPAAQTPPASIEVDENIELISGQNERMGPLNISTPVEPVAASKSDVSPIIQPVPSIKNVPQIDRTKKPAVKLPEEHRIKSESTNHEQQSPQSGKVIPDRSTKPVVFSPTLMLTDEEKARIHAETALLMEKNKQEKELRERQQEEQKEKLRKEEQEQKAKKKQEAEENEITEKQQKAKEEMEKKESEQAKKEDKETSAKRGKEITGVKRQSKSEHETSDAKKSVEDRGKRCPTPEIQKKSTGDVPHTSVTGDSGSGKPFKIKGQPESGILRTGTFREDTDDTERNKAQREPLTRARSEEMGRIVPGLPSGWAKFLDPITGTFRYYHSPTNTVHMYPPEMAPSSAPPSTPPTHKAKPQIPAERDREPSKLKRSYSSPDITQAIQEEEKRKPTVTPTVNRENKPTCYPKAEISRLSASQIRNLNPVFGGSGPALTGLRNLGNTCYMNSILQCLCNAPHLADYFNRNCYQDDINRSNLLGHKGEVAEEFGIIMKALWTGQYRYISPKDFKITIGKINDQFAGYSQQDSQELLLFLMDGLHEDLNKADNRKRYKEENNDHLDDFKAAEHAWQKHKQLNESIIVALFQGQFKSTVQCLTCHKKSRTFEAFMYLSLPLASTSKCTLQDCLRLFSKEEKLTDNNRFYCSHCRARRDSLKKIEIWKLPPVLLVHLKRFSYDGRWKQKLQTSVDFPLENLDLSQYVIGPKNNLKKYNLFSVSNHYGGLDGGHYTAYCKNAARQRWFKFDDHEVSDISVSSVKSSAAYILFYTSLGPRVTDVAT
Procedure, shortened: as §1

[9] = molecular target: USP9X (UniProt Q93008)
Sequence of USP9X (Q93008 whole entry): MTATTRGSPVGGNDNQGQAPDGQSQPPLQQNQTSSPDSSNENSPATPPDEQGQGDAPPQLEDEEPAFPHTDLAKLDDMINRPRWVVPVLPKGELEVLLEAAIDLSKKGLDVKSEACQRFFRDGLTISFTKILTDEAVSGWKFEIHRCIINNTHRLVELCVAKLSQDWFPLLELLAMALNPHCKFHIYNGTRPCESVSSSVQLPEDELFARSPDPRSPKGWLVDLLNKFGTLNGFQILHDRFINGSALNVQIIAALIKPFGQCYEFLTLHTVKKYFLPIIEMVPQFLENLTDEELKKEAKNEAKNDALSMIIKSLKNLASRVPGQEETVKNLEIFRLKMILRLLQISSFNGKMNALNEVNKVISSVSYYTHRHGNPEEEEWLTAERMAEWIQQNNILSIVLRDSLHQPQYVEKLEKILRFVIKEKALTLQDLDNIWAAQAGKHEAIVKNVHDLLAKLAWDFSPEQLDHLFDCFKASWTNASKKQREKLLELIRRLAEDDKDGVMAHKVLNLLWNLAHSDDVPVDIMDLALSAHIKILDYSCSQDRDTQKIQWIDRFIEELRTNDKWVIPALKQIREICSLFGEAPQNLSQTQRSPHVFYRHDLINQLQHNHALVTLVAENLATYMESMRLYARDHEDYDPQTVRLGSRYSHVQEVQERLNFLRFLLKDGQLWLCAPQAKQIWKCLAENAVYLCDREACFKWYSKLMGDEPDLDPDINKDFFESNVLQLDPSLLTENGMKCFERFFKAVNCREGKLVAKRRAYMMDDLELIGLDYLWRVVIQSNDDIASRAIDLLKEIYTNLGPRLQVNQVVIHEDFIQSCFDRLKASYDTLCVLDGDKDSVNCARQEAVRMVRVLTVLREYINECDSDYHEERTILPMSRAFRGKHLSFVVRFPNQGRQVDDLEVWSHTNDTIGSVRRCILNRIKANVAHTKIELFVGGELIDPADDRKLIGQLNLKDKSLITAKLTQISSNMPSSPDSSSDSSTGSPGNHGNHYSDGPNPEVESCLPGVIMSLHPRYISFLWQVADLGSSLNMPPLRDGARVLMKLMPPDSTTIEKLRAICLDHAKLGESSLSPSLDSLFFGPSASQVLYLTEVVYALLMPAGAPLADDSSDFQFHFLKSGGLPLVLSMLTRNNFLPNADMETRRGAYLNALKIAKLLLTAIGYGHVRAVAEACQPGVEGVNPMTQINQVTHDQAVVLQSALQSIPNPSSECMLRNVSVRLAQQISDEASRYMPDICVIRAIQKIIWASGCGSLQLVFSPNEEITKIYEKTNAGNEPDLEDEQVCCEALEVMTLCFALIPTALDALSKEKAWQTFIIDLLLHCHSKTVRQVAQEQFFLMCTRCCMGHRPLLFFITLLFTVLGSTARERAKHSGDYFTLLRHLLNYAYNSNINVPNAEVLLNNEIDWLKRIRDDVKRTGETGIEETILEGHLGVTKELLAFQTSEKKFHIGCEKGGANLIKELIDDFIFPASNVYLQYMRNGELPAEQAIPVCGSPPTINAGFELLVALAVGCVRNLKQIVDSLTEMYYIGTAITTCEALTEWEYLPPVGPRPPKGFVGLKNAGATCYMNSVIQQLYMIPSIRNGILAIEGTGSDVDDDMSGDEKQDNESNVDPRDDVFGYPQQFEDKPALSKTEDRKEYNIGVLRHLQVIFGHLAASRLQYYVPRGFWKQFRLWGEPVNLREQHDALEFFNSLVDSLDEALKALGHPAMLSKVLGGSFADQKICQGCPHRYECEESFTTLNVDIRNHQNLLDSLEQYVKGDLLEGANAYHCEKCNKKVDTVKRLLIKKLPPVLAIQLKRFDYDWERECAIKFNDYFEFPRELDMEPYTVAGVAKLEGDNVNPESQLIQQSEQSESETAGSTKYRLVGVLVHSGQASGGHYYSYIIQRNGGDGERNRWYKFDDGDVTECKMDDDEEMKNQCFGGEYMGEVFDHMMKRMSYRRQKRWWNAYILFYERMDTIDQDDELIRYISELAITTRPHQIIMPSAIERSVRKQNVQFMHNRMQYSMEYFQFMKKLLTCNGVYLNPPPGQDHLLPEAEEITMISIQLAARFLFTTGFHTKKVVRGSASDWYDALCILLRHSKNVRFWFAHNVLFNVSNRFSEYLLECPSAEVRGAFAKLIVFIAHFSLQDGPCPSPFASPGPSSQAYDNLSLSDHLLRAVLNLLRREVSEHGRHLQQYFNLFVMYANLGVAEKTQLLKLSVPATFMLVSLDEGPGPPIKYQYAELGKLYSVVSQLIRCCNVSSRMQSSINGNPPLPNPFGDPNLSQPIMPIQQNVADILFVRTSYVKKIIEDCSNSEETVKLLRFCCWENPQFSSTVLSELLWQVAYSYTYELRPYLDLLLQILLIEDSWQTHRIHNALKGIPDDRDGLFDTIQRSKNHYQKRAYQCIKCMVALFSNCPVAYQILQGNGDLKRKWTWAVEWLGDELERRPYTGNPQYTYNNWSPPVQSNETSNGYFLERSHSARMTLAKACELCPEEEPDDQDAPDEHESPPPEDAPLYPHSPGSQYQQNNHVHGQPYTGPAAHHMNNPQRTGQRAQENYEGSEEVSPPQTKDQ
Procedure, shortened: as §1

[10] = molecular target: UniProt O00487
Sequence of UniProt O00487 (O00487 whole entry): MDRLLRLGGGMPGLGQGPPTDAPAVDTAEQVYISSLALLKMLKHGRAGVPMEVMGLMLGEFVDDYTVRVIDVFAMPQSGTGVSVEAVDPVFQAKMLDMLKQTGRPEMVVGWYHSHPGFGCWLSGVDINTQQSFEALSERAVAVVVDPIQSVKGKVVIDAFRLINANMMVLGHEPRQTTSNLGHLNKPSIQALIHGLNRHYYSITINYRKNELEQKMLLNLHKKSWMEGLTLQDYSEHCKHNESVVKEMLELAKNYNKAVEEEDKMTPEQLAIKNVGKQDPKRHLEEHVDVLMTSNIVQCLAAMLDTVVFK
Procedure, shortened: as §1

Measured: log2 ratio of Biotin-Ahx-Ub-VS probe labelling

Cc1nc(CN2CCCN(C(=O)CCl)CC2)no1.Cl
inactive: [1] 0.102 | [2] 0.0734 | [3] -0.095 | [4] 0.261 | [5] -0.016 | [6] -0.482 | [7] -0.0348 | [8] 0.237 | [9] 0.101 | [10] 0.118
